Screens as filed in PubChem BioAssay.
The list is not random: actives were taken first. Their share in the collection is about 19%.
TDP1 cell CPT – DT40-hTDP1 cell growth loss with CPT; chicken DT40 Tdp1-/-;hTDP1 cells + 20 nM CPT, ATP luminescence, 48 h; Potency, µM (doses to about 46.2 µM), without a hit: at the top dose activity change, negative = growth inhibition, hits mostly inhibitors; actives 12% (n = 420,000); AID 686979; also: potency is read from the fitted curve at half-maximal effect; nearly all actives have a fitted effect of over 55% in size
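Chicken DT40 Tdp1-/- cells stably complemented with human TDP1 were seeded at 400 cells/well in medium containing 20 nM camptothecin, exposed to pin-transferred compounds, and grown at 37 °C for at least 48 hr. Viability was read as ATP luminescence.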
HT1080 IDH1KD tx – HT-1080 IDH1 knockdown cell toxicity (counter line); HT-1080 IDH1 knockdown viability, ATP luminescence, 48 h; Potency, µM (top dose mostly 46.1 µM), inactives show at the highest dose activity, negative = toxicity, usual class: cytotoxic; actives 2% (n = 360,000); AID 686971;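 also: potency is read from the fitted curve at half-maximal effect; 0% = DMSO wells and -100% = cell-free medium wells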
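Assay cells: HT-1080 with IDH1 knockdown, 750 per well, RPMI/5% FBS. Exposure: 48 h at 37 °C following 2 h pre-incubation. Read: CellTiter-Glo luminescence; fitted concentration-response, curve class assigned.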
IL1B secr inh – blocks inflammasome-driven IL-1 beta release. AID 743279. THP-1 LPS/ATP IL-1B secretion, AlphaLISA, 16 h; stronger effect = lower value. activity change, % at 57.5 µM. actives 4.7% (n = 360,000); in the data active = activity change below about -50%; inconclusive = mostly about -30% to -49%
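Secreted IL-1B measured by AlphaLISA bead assay after 16 h compound exposure of THP-1 cells; compounds (final up to 57.5 uM) added 1 h before LPS (250 ng/mL) and ATP (1.25 mM) stimulation; lower signal means less secretion.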
TDP1 cell noCPT – qHTS for Inhibitors of human tyrosyl-DNA phosphodiesterase 1 (TDP1): qHTS in cells in absence of CPT; actives 15% (n = 420,000); Potency, µM (doses to about 46.2 µM), inactives show at the top dose activity change, negative = growth inhibition, actives largely listed as inhibitors; DT40 Tdp1-/- hTDP1 cells, no CPT, ATP luminescence, 48 h; also: potency is read from the fitted curve at half-maximal effect; nearly all actives have a fitted effect of over 55% in size
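Readout: luminescence from CellTiter-Glo after 30 min in the dark at RT. Cells: DT40 Tdp1-/- with stable hTDP1, 400/well. Exposure: compounds alone, ≥48 hr, 37 °C.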
ELG1 DNA repair – ELG1-dependent DNA repair inhibition. HEK293T ELG1-luciferase reporter, luminescence, 16 h; DNA damage induced by 5-fluorouridine. Potency, µM (highest dose often 46.1 µM), inactives show at the top dose activity change, negative = inhibition, most hits filed as inhibitors. actives 2.3% (n = 330,000). AID 504467; also: potency is read from the fitted curve at half-maximal effect; nearly all actives have a fitted effect of over 55% in size
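In this reporter screen, reduction of luminescence relative to DMSO vehicle indicated activity. Compounds and 5-fluorouridine were added together to 2,000 cells per well, incubated for 16 hr at 37 °C, then developed with ONE-Glo.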
HT1080-NT tox – kills 2HG-producing HT-1080-NT fibrosarcoma cells; HT-1080-NT fibrosarcoma viability, CellTiter-Glo ATP luminescence, 48 h; Potency, µM (titrated, usually from 46.1 µM), inactives show at the highest dose activity, negative = less viability, usual class: cytotoxic; actives 1.6% (n = 360,000); AID 686970;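 also: NT is the 2HG producing partner of a matched IDH1 knockdown line; potency is read from the fitted curve at half-maximal effect; 0% = DMSO-treated cells and -100% = media-only wells without cells; nearly all actives have a fitted effect of over 55% in size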
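Toxicity toward the 2HG-producing NT line was scored as %Activity, normalised to DMSO and no-cell wells, from CellTiter-Glo luminescence after 48 hours' treatment.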
Numbers without * were called inactive; i = inactive; ? = inconclusive; nt = not tested or not shown; [ ] = remark or other dose. Unless noted, calls follow the shape of the dose curve; as a rule, active = well fitted curve in the direction sought with a large enough effect; inconclusive = small, poorly fitted or top-dose-only effect, or another doubt; inactive = no such curve, though single readings can be large; an effect the other way counts as inactive or inconclusive. Unless noted, % is scaled to controls: 0 for no effect and ±100 for the full control effect.

SMILES	TDP1 cell CPT	HT1080 IDH1KD tx	IL1B secr inh	TDP1 cell noCPT	ELG1 DNA repair	HT1080-NT tox
Clc1ccc(-n2cc(-c3ccc(Br)cc3)[n+]3c2CCCCC3)cc1	5.8µM*	?	-15	6.5µM*	?	-7%
COc1cc(-c2cc(C)c3c(OC)ccc(OC)c3n2)cc2c1OCCN(C(=O)CCn1ccc(C)n1)C2	13%[9.04 µM]	nt	nt	?	nt	nt
COc1cccc(CN(C)C(=O)c2cc(-c3cccs3)nc3ccccc23)c1	21µM*	-29%	-11	18µM*	-10%	?
C/C(=N\NC(=O)C1CCCN(S(=O)(=O)c2ccccc2)C1)c1ccccn1 (centres undefined)	5.8µM*	?	92	3.3µM*	?	?
S=C1NCc2cncnc2N1	-1%	26%	54	6%	nt	12%
CN(C(=O)c1cnn(-c2ncc3c(n2)-c2ccccc2CCC3)c1C1CC1)C1CCOC1 (centres undefined)	7%	nt	nt	-19%	nt	nt
COc1cc2c(cc1OC)C(COc1ccccc1OC)N(C(=O)COc1ccc(Cl)cc1)CC2 (centres undefined)	18µM*	nt	nt	23µM*	nt	nt
Cc1ccc(OCC(=O)NC(=S)Nc2ccccn2)c(Br)c1	-9%	-7%	56	-6%	?	6%
C/C(=N\NC(=O)Cc1ccccc1)c1cccs1	-6%	-6%	-5	2%	?	2%
Cc1ccc(-c2nc3ccccn3c2Nc2ccc3c(c2)OCCO3)s1	-15%	nt	nt	-5%	nt	nt
CC12CC(NC(=O)N1CCc1ccccc1)c1cc(Cl)ccc1O2 (centres undefined)	?	3%	-16	21µM*	?	1%
COc1cc(OC)cc(C(=O)N2CCN(C(=O)c3ccc(-c4ccccc4)cc3)CC2)c1	-22%	-9%	-68*	?	9%	-1%
CCC1CN(C(=O)N2CCC(C(=O)NCCN(CC)CC)CC2)c2ccccc2O1 (centres undefined)	7%	nt	nt	4%	nt	nt
CC(Cc1cccnc1)NC(=O)c1cc(COc2ccc(F)cc2F)on1 (centres undefined)	16µM*	3%	-3	21µM*	-15%	1%
CCCCCCN1C[C@@H](n2cc(C3CC3)nn2)[C@H](O)C[C@@H]1c1ccc(Cl)cc1	?	-1%	0	?	nt	2%
CCN(C(=O)CSc1cc(-c2ccccc2)c2ccc(OC)cc2n1)C1CCS(=O)(=O)C1 (centres undefined)	?	-28%	-61*	?	?	-27%
CN1CCc2c(sc(NC(=O)c3cc(Cl)sc3Cl)c2C(N)=O)C1	?	?	-91*	21µM*	10%	?
Cc1ccc(CNc2c(C)c(C)nc3nncn23)cc1	4.1µM*	nt	nt	1.2µM*	nt	nt
Cc1ccc(CNC(=O)CN2C(=O)COc3ccc(S(=O)(=O)N4CCC(C)CC4)cc32)cc1	?	nt	nt	-29%	nt	nt
Cc1cccc(CNC(=O)c2sc3ncnc(N(C)C4CCCCC4)c3c2C)c1	18µM*	nt	nt	21µM*	nt	nt
CCCC1=C(C(=O)OCC)C(c2sccc2C)n2ncnc2N1 (centres undefined)	-17%	1%	-3	-26%	-6%	4%
CCSc1ccc([C@@H]2[C@H]3C(=O)N(CC)C(=O)[C@H]3[C@]3(C(=O)OC)CCCCN23)cc1OC	?	16%	-9	16µM*	-9%	-2%
CN(C)S(=O)(=O)N1CCC(Oc2cccc(C(=O)NCCC3=CCCCC3)c2)CC1	16µM*	-22%	0	?	13µM*	-24%
CCC(C)(C)NC(=O)C(c1ccccc1Cl)N(C(=O)CCC(=O)Nc1cc(C)on1)c1ccc(NC(C)=O)cc1 (centres undefined)	-19%	-3%	-18	-1%	5%	0%
CCN(CC)C(=O)C(=O)N/N=C/c1ccc(C(=O)OC)cc1	-5%	-1%	3	-10%	14%	-1%
SMILES	TDP1 cell CPT	HT1080 IDH1KD tx	IL1B secr inh	TDP1 cell noCPT	ELG1 DNA repair	HT1080-NT tox
CC(C)c1nc2cc3ccccc3cc2[nH]1	-15%	-18%	-53*	-18%	13%	-4%
CC1CN(CC(=O)Nc2cccc(C(=O)Nc3cccc(C(F)(F)F)c3)c2)CC(C)O1 (centres undefined)	23µM*	?	-1	23µM*	?	-24%
O=C(Cc1ccc(NC(=O)C2CCN(C(=O)c3ccccc3)CC2)cc1)Nc1ccc(C(=O)N2CCOCC2)cc1	-16%	-4%	-3	-1%	nt	12%
CN(C)c1cccc(C(=O)Nc2cccc(S(=O)(=O)NC3=NCCC3)c2)c1	14%	4%	-1	-1%	?	-1%
O=C(c1ccoc1)N1CCOc2ccc(CN3CCC(Oc4cccnc4)CC3)cc2C1	3%[9.04 µM]	nt	nt	-29%	nt	nt
O=C(Cn1cnc2ccccc21)OCC(=O)N1CCCCC1	6%	21%	-11	-14%	4%	0%
Cc1cccc2cc(-c3nc4ccc(C(=O)O)cc4[nH]3)c(=O)oc12	?	-7%	19	-25%	?	0%
c1ccc(C(CN2CCCCC2)Oc2ccccn2)cc1 (centres undefined)	-20%	12%	16	-26%	nt	8%
COc1cc(NS(=O)(=O)c2ccc(OC)c(C)c2C)c(OC)cc1Cl	4.6µM*	2.3µM*	-4	3.3µM*	?	2.3µM*
CC(C)C(NCC(=O)Nc1ccccc1C(=O)NC1CC1)c1ccccc1 (centres undefined)	16µM*	-11%	13	?	-21%	2%
Cn1c(-c2ccc3c(c2)OCO3)cnc1NCc1ccccc1Cl	?	-1%	-17	15µM*	?	-2%
Cc1c[nH]c2ccccc12	6%	-1%	-2	-15%	6%	17%
O=C1N=C(N2CCOCC2)SC1=Cc1ccco1	4%	5%	-4	-19%	nt	12%
COc1cccc(NC(=O)Cn2c(=O)n(-c3ccc(CC(=O)NCC4CCCO4)cc3)c(=O)c3ccccc32)c1 (centres undefined)	-18%	nt	nt	?	nt	nt
O=S(=O)(c1ccc2c(c1)CCN2)N1CCCCCC1	-7%	nt	nt	-11%	nt	nt
O=C(Nc1ccc(Cl)cc1Cl)C1=Cc2ccccc2OC1	-20%	-3%	4	-17%	?	1%
CCOC(=O)C1(Cc2ccccc2C(F)(F)F)CCN(C(=O)c2cc(C(C)=O)n[nH]2)CC1	?	-23%	0	?	-5%	-27%
CCOC(=O)c1nc(N2CCN(C(=O)OCC)CC2)c2c3c(sc2n1)CCCC3	16µM*	10%	-17	26µM*	?	-4%
O=C(COC(=O)c1ccc([N+](=O)[O-])o1)Nc1ccc2c(c1)OC(F)(F)O2	-23%	3%	-6	-1%	nt	4%
